Assay outcomes (PubChem BioAssay)
Hits are enriched below; roughly 2.8% of the tested compounds scored in any of these assays.
Platelet DG rel = platelet dense granule release activity | AID 1663 | hit rate 0.22% among 300,000 | human platelet-rich plasma, SFLLRN dense granule ATP release, luminescence | inhibition, %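 (compounds screened at 7.5 µM in platelet-rich plasma)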;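 active means mean replicate score, as percent of positive control, at or above 50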
SENP8 block-1 = inhibitors of human SENP8 protease. recombinant SENP8, Nedd8 substrate fluorescence. AID 602440. Q96LD8. inhibition, % at 20 µM. hit rate 0.64% among 360,000; in the data active means inhibition mostly above about 40%, no sharp cut-off; inactive means mostly below about 27%
HSP90 inh = blocks HSP90-mediated luciferase refolding in reticulocyte lysate. Rabbit reticulocyte lysate, luciferase refolding luminescence, 3 h. inhibition, % at 5.6 µM. hit rate 0.91% among 290,000. AID 1789;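 active means inhibition above the screen-wide mean plus 3 SD, computed separately per campaign, cut at about 16% in these data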;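 further: 0% = DMSO wells and 100% = 60 µM geldanamycin wells; inhibitors lower the luminescence because luciferase stays unfolded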
SENP8 block-2 = blocks the human protease SENP8 | Q96LD8 | purified SENP8, Z-RLRGG-aminoluciferin cleavage, luminescence | inhibition, % at 10 µM | hit rate 1.2% among 330,000 | AID 2540; in the data active means inhibition above about 50%
SENP7 block = SENP7 protease inhibition | recombinant SENP7, Z-RLRGG-aminoluciferin luminescence, 40 min | inhibition, % at 5 µM | hit rate 1.5% among 330,000;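 active means inhibition above about 50% at the single test dose, limit read from the data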;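 further: plate controls were DMSO with enzyme for no effect and no enzyme buffer wells for full effect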
Target sequence (Q9BQF6 706-1050 limits assumed): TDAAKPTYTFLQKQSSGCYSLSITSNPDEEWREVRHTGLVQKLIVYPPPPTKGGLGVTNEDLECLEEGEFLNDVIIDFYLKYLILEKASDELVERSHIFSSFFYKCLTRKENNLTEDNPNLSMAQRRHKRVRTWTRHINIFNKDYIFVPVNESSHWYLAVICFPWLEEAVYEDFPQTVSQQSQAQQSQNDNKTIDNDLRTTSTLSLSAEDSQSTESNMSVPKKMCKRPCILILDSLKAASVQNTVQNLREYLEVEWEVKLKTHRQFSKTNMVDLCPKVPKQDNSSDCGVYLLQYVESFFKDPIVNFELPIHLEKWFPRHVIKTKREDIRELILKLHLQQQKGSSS
SENP6 block = blocks the human protease SENP6. Q9GZR1. Recombinant SENP6 catalytic domain, aminoluciferin luminescence. inhibition, % at 10 µM. hit rate 1.8% among 330,000;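 active means inhibition above about 50% at the single tested dose, limit read from the data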;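 further: plate controls were DMSO wells with enzyme for no effect and DMSO wells lacking enzyme for full effect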
SENP8 conf = confirmation of human SENP8 protease inhibitors; shares compounds with SENP8 block-1; purified SENP8, Nedd8-AMC/pro-Nedd8 cleavage fluorescence, 30 min; inhibition, % at 25 µM; hit rate 15% among 1,400; in the data active means inhibition mostly above about 39%, no sharp cut-off; inactive means mostly below about 34%
The depositor's hits bear a star.

What do the screens show for `COc1ccccc1N=NC1C(=O)N(C(N)=S)N=C1C` (stereo not given)?
Platelet DG rel: -0.5; SENP8 block-1: 30.9; HSP90 inh: 6.7; SENP8 block-2: 2.0; SENP7 block: 5.1; SENP6 block: -12.1

How did COc1ccc2c(c1OC)C(=O)OC2N1C(=O)CC[C@H]1C(=O)Nc1ccc2c(c1)OCO2 (stereo not given in full) do in these assays?
Platelet DG rel: -1.4; SENP8 block-1: 44.2*; HSP90 inh: -3.9; SENP8 block-2: 2.4; SENP7 block: -7.4; SENP6 block: -4.0; SENP8 conf: -2.9

What do the screens show for `COc1ccc(CSc2nnnn2C)cc1[N+](=O)[O-]`?
Platelet DG rel: 4.6; SENP8 block-1: 48.3*; HSP90 inh: -1.3; SENP8 block-2: 2.0; SENP7 block: 8.9; SENP6 block: -2.6; SENP8 conf: 14.0

How did COc1ccncc1-c1csc(C(O)c2ccccc2)n1 (stereo not given) do in these assays?
SENP8 block-1: 11.6

Results for CC1(C)Oc2ccc3ccc(=O)oc3c2/C(=C/NNC(N)=S)C1=O ?
Platelet DG rel: -3.2; SENP8 block-1: -136.0; HSP90 inh: 2.5; SENP8 block-2: 4.5; SENP7 block: 8.7; SENP6 block: -9.7

How did CCOc1cc(C(c2c(C)[nH][nH]c2=O)c2c(C)[nH][nH]c2=O)ccc1OS(=O)(=O)c1ccccc1 do in these assays?
Platelet DG rel: -3.6; SENP8 block-1: 44.4*; HSP90 inh: 8.2; SENP8 block-2: -6.8; SENP7 block: -7.4; SENP6 block: 11.3; SENP8 conf: 46.7*

What do the screens show for `O=C(CSc1ccc(-c2ccncc2)nn1)N1CCCCC1`?
Platelet DG rel: 2.3; SENP8 block-1: 11.3; HSP90 inh: 1.8; SENP8 block-2: -5.1; SENP7 block: 6.3; SENP6 block: -6.4

What do the screens show for `CNc1cccccc1=S`?
Platelet DG rel: -1.4; SENP8 block-1: 62.1*; HSP90 inh: 5.2; SENP8 block-2: 5.3; SENP7 block: 6.7; SENP6 block: 3.1; SENP8 conf: 10.1

Results for CC1(C)[N+]([O-])=C2C(=[N+]([O-])C1(C)C)c1ccccc1/C2=N\O ?
Platelet DG rel: 1.9; SENP8 block-1: 48.5*; HSP90 inh: 2.1; SENP8 block-2: -3.8; SENP7 block: -5.7; SENP6 block: -19.5; SENP8 conf: 17.2

Results for CCCCNC(=O)C1(C)CCCCN1C(=O)c1ccc2c(c1)C(C)(C)CCC2(C)C (stereo not given) ?
SENP8 block-1: 7.4

What do the screens show for `COc1ccc(C(=O)C(CCCCC(CN(C)C)C(=O)c2ccc(OC)cc2)CN(C)C)cc1` (stereo not given)?
Platelet DG rel: -4.6; SENP8 block-1: 41.7*; HSP90 inh: 0.3; SENP8 block-2: 0.0; SENP7 block: -0.5; SENP6 block: -10.4; SENP8 conf: 12.3

Results for Cc1ccc(-n2ncc3c(=O)n(CC(N)=O)cnc32)cc1C ?
Platelet DG rel: 4.0; SENP8 block-1: -1.4; HSP90 inh: -1.3; SENP8 block-2: -8.7; SENP7 block: -6.6; SENP6 block: -1.7

Results for Fc1cc(F)c(F)c(SCn2cc(Br)cn2)c1F ?
SENP8 block-1: 4.2; SENP8 block-2: -4.6; SENP7 block: -5.5; SENP6 block: -15.3

Results for COc1ccc(S(=O)(=O)N2CCOCC2)cc1NC(=O)COC(=O)C1=COCCO1 ?
Platelet DG rel: 0.7; SENP8 block-1: 41.4*; HSP90 inh: 0.4; SENP8 block-2: -3.7; SENP7 block: -5.8; SENP6 block: -11.6; SENP8 conf: 11.5

What do the screens show for `Cc1ccc(-c2nnc(N)o2)cc1`?
Platelet DG rel: 18.0; SENP8 block-1: 14.1; HSP90 inh: -0.5; SENP8 block-2: 3.4; SENP7 block: -0.4; SENP6 block: -5.6

Results for Cc1cc(C)c(S(=O)(=O)NCc2nc3nc(C)cc(C)n3n2)c(C)c1 ?
Platelet DG rel: -3.0; SENP8 block-1: -1.3; HSP90 inh: -1.0; SENP8 block-2: 1.2; SENP7 block: -0.6; SENP6 block: -17.8

What do the screens show for `COc1ccc(CCN2CC34C=CC(O3)C(C(=O)NCc3ccccc3Cl)C4C2=O)cc1OC` (stereo not given)?
Platelet DG rel: -4.5; SENP8 block-1: 46.8*; HSP90 inh: 0.4; SENP8 block-2: 2.0; SENP7 block: 4.8; SENP6 block: 4.1; SENP8 conf: 15.6
